Several values for one entry are separate records, joined by “and”; a condition that tells them apart may be missing. Identical values can stand only once. Inconclusive results are not listed. Entries that show only a call come without a potency. Where a structure was tested more than once in an assay, its records may differ in their call. Activity calls are given as the source filed them. Calls come from the whole dose curve; as a rule, active = well fitted curve in the direction sought with a large enough effect in the repeat runs; inconclusive = weak or mixed curves; inactive = no such curve, though single readings can be large; an effect the other way counts as inactive or inconclusive.
Experiments:
[1] = A CellTox Green Cytotoxicity Assay to monitor cytotoxicity in HEK293 cells - 40 hour (AID 1224871); note: nearly all actives have a fitted effect of over 45% in size
Summary of the method: (§1)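 Each value comes from one timepoint of a single continuous run in which HEK293 cells with CellTox Green were exposed to compound for up to 40 h at 37 C, dye fluorescence rising with cell death.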

[2] = qHTS RealTime-Glo MT Cell Viability Assay in HEK293 cells - 16 hour (AID 1224872); note: nearly all actives have a fitted effect of over 50% in size
Summary of the method: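 Viability tracked continuously by luminescence as live cells reduce a prosubstrate for NanoLuc; HEK293 cells preincubated 5 h, compound-treated at 37 C, and read at 0, 8, 16, 24, 32 and 40 h.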

[3] = qHTS RealTime-Glo MT Cell Viability Assay in HepG2 cells - 8 hour (AID 1224873); note: nearly all actives have a fitted effect of over 55% in size
Summary of the method: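 Real-time viability: cells seeded at 600 per well together with NanoLuc and cell-permeant prosubstrate, compounds added after 5 h incubation. Luminescence tracked at 0, 8, 16, 24, 32 and 40 h of exposure.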

[4] = qHTS RealTime-Glo MT Cell Viability Assay in HEK293 cells - 40 hour (AID 1224874); settings: RealTime-Glo luminescence; max response: stronger effect = lower value; note: nearly all actives have a fitted effect of over 50% in size
Summary of the method: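 qHTS format; HEK293 cells with NanoLuc/prosubstrate reagent, 37 C/5% CO2 for 5 h pre-dosing; compounds 23 nL in DMSO; luminescence at each time point reflects viable cells.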

[5] = A CellTox Green Cytotoxicity Assay to monitor cytotoxicity in HEK293 cells - 24 hour (AID 1224875); note: nearly all actives have a fitted effect of over 45% in size; for activity change: series mostly up to about 77 µM
Summary of the method: as §1

[6] = A CellTox Green Cytotoxicity Assay to monitor cytotoxicity in HepG2 cells - 16 hour (AID 1224876); note: nearly all actives have a fitted effect of over 45% in size
Summary of the method: (§2)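 Continuous culture of HepG2 cells with a membrane-impermeant DNA dye; rising fluorescence marks dead cells. Compound exposure lasted up to 40 h at 37 C, with reads every 8 h from 0 h.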

[7] = qHTS RealTime-Glo MT Cell Viability Assay in HepG2 cells - 32 hour (AID 1224877); note: nearly all actives have a fitted effect of over 55% in size
Summary of the method: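 Viability was tracked continuously by NanoLuc luminescence from prosubstrate reduced by living HepG2 cells, at successive time points over 40 h of compound exposure. Cells with reagent were preincubated 5 h at 37 °C before compound addition.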

[8] = A CellTox Green Cytotoxicity Assay to monitor cytotoxicity in HepG2 cells - 24 hour (AID 1224878); note: nearly all actives have a fitted effect of over 45% in size
Summary of the method: as §2

[9] = A CellTox Green Cytotoxicity Assay to monitor cytotoxicity in HepG2 cells - 40 hour (AID 1224879); note: nearly all actives have a fitted effect of over 40% in size
Summary of the method: as §2
Potency is the fitted concentration of half-maximal effect.

SMILES	Potency [1]	Potency [2]	Potency [3]	max response [4]	Potency [5]	Potency [6]	Potency [7]	Potency [8]	Potency [9]	Potency [4]	viability change, negative = cytotoxic [3]	activity change, negative = cytotoxic [7]
CS(=O)(=O)OCCCCOS(C)(=O)=O	inactive	inactive	inactive	2.47% (inactive) and 13.2% (inactive) and 7.82% (inactive)	inactive	inactive	inactive	inactive	inactive	–	–	–
O=S1(=O)OC(c2ccc(O)cc2)(c2ccc(O)cc2)c2ccccc21	inactive	inactive	49 µM (active) and inactive	-23.8% (inactive)	inactive	inactive	49 µM (active) and inactive	inactive	inactive	–	–	–
O=C1c2c(O)cccc2Cc2cccc(O)c21	inactive	inactive	inactive	-2.74% (inactive) and 0.603% (inactive) and 0.249% (inactive)	inactive	inactive	inactive	inactive	inactive	–	–	–
CN(N=O)C(=O)N[C@@H]1[C@@H](O)[C@H](O)[C@@H](CO)O[C@@H]1O	inactive	inactive	inactive	1.13% (inactive) and 4.9% (inactive) and 1.17% (inactive)	inactive	inactive	inactive	inactive	inactive	–	–	–
COc1ccc(CN(CCN(C)C)c2ccccn2)cc1	inactive	–	–	–	inactive	inactive	–	inactive	inactive	–	–	–
Cc1cn([C@H]2C=C[C@@H](CO)O2)c(=O)[nH]c1=O	inactive	inactive	inactive	3.84% (inactive) and 0.681% (inactive)	inactive	inactive	inactive	inactive	inactive	–	–	–
Cc1cc(=O)oc2cc(O)ccc12	inactive	inactive	inactive	-14.5% (inactive) and -7.95% (inactive) and -6.84% (inactive)	inactive	inactive	inactive	inactive	inactive	–	–	–
O=C1O[C@H]([C@@H](O)CO)C(O)=C1O	inactive	inactive	inactive	5.34% (inactive) [middle of 5 runs]	inactive	inactive	inactive	inactive	inactive	–	–	–
O=C1NC(=O)C(c2ccccc2)(c2ccccc2)N1	inactive and 16.9 µM (active)	inactive	inactive	-30.3% (inactive) and -21% (inactive)	–	inactive and 23.9 µM (active)	inactive	inactive and 23.9 µM (active)	inactive and 23.9 µM (active)	–	–	–
Nc1ccc([N+](=O)[O-])cc1O	inactive	inactive	inactive	–	inactive	inactive	inactive	inactive	inactive	–	–	–
CC(C)C(=O)Nc1ccc([N+](=O)[O-])c(C(F)(F)F)c1	inactive	20 µM (active) and 19.5 µM (active) and 10.7 µM (active)	inactive	–	inactive	inactive	inactive	inactive	inactive	11.3 µM (active) and 21.9 µM (active) and 9.52 µM (active)	–	–
C=CCc1ccc(O)c(OC)c1	inactive	inactive	inactive	-1.8% (inactive) and -13.4% (inactive) and 5.2% (inactive)	inactive	inactive	inactive	inactive	inactive	–	–	–
Cc1cccc(C)c1	inactive	inactive	inactive	-11.1% (inactive) and -3.52% (inactive) and 0.116% (inactive)	inactive	inactive	inactive	inactive	inactive	–	–	–
CC1(C)O[C@@H]2C[C@H]3[C@@H]4CCC5=CC(=O)C=C[C@]5(C)[C@@]4(F)[C@@H](O)C[C@]3(C)[C@]2(C(=O)CO)O1	inactive and 9.52 µM (active)	inactive	inactive	-22.1% (inactive) and -11.6% (inactive) and -2.14% (inactive)	–	inactive	inactive	inactive	inactive	–	–	–
CC1(C)S[C@@H]2[C@H](NC(=O)[C@H](N)c3ccccc3)C(=O)N2[C@H]1C(=O)O	inactive	–	–	–	inactive	inactive	–	inactive	inactive	–	–	–
COc1ccc2c(c1)c(CC(=O)O)c(C)n2C(=O)c1ccc(Cl)cc1	inactive	inactive	inactive	-7.62% (inactive) and 0.0637% (inactive)	inactive	inactive	inactive	inactive	inactive	–	–	–
OC[C@H]1O[C@H](O[C@]2(CCl)O[C@H](CCl)[C@@H](O)[C@@H]2O)[C@H](O)[C@@H](O)[C@H]1Cl	inactive	inactive	inactive	-6.96% (inactive) and 4.96% (inactive) and 1.17% (inactive)	inactive	inactive	inactive	inactive	inactive	–	–	–
Nc1ccc2c(c1)CN1C(=O)c3ccccc3C1=N2	10.4 µM (active)	–	–	–	10.4 µM (active)	10.4 µM (active)	–	10.4 µM (active)	10.4 µM (active)	3.69 µM (active)	-9.67% [at 15.8 µM] (inactive)	-0.629% [at 15.8 µM] (inactive)
CCOC(N)=O	inactive	inactive	inactive	6.85% (inactive) and 12.6% (inactive) and -3.78% (inactive)	inactive	inactive	inactive	inactive	inactive	–	–	–
C1=CC2C3C=CC(C3)C2C1 (stereo not drawn)	–	inactive	inactive	0.978% (inactive)	–	inactive	inactive	inactive	inactive	–	–	–
CN[C@H]1CC[C@@H](c2ccc(Cl)c(Cl)c2)c2ccccc21	–	–	–	–	–	19 µM (active)	23.9 µM (active)	19 µM (active)	16.9 µM (active)	23.9 µM (active)	–	–
O=C(Nc1ncc([N+](=O)[O-])s1)c1cccs1	inactive	inactive	inactive	-20.9% (inactive)	inactive	inactive	inactive	inactive	inactive	–	–	–
COc1ccc(C(Cl)=C(c2ccc(OC)cc2)c2ccc(OC)cc2)cc1	inactive	inactive	–	-17.7% (inactive)	inactive	inactive	inactive	inactive	inactive	–	–	–
COc1ccc(OC(F)(F)F)cc1CN[C@H]1CCCN[C@H]1c1ccccc1	–	49 µM (active)	–	–	–	54.9 µM (active)	54.9 µM (active)	49 µM (active)	49 µM (active)	43.6 µM (active)	–	–
Oc1ccccc1	inactive	inactive	inactive	1.54% (inactive) [middle of 5 runs]	inactive	inactive	inactive	inactive	inactive	–	–	–
CCCCNC(=O)NS(=O)(=O)c1ccc(C)cc1	inactive	inactive	inactive	-2.16% (inactive) and 5.08% (inactive) and 4.55% (inactive)	inactive	inactive	inactive	inactive	inactive	–	–	–
CC(=O)Nc1c(I)c(NC(C)=O)c(I)c(C(=O)O)c1I	inactive	inactive	inactive	8.14% (inactive) and 7% (inactive) and 2.59% (inactive)	inactive	inactive	inactive	inactive	inactive	–	–	–
CC(=O)C(=O)O	inactive	inactive	inactive	-1.91% (inactive) and -9.51% (inactive) and -2.01% (inactive)	inactive	inactive	inactive	inactive	inactive	–	–	–
CN(C)C(=O)Nc1ccc(Cl)c(Cl)c1	inactive	inactive	inactive	-20.7% (inactive)	inactive	inactive	inactive	inactive	inactive	–	–	–
CC(=O)CCC(=O)O	inactive	inactive	inactive	-1.85% (inactive) and 3.92% (inactive) and 7.17% (inactive)	inactive	inactive	inactive	inactive	inactive	–	–	–
